In PubChem BioAssay (NCATS):
Inconclusive results are not listed. Unmarked numbers belong to inactive results. The call rests on the fitted dose curve; in most records, active means well fitted curve in the direction sought with a large enough effect; inconclusive means small, poorly fitted or top-dose-only effect, or another doubt; inactive means no such curve, though single readings can be large or run the other way.

assay: qHTS Assay for Identifying Gametocytocidal Compounds (AID 743244);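 further: actives lower the fluorescent signal which means gametocytes are killed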; conditions: P. falciparum 3D7 stage III-V gametocytes, alamarBlue, 72 h; max response: hits give low values
Procedure, shortened: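 Stage III–V gametocytes of P. falciparum 3D7 were seeded at 20,000 cells/well onto pre-dispensed compounds. After 72 h, 37 °C, 5% CO2, alamarBlue was added for another 24 h.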
On the % scale 0 is the no-effect control and ±100 the full control effect.

Row | SMILES | max response
1 | OC(CCN1CCCC1)(c1ccccc1)C1CCCCC1 (stereo not given) | 3.62%
2 | Nc1ncnc(Nc2ccccc2)n1 | -1.5%
3 | CC(=O)SC[C@@H](Cc1ccccc1)C(=O)NCC(=O)OCc1ccccc1 | 3.78%
4 | C[N+](C)(C)CC(O)CC(=O)[O-] (stereo not given) | -7.85%
5 | CCCCC1(COC(=O)CCC(=O)O)C(=O)N(c2ccccc2)N(c2ccccc2)C1=O | 1.1%
6 | CC(=O)Oc1cccc(C)c1 | 19.2%
7 | Cc1ccsc1/C=C/C1=NCCCN1C | 6.27%
8 | O=C(O)Cn1c(C(=O)Nc2nc(-c3ccccc3Cl)cs2)cc2ccccc21 | 1.71%
9 | CC(C)c1cc2c(cc1S(=O)(=O)O)[C@@]1(C)CCC[C@@](C)(C(=O)O)[C@@H]1CC2 | -8.74%
10 | O=C(O)c1ccc(OCCCOc2ccc(C(=O)O)cc2)cc1 | 1.74%
11 | O=C(NCN1CCOCC1)c1cnccn1 | -4.94%
12 | Cc1c(NC(C)C)c(=O)n(-c2ccccc2)n1C | -2.3%
13 | COC(=O)N/N=C/c1c[n+]([O-])c2ccccc2[n+]1[O-] | 5.03%
14 | NC(=O)CC[C@@H](N)C(=O)O | -2.82%
15 | CC1(C)S[C@@H]2[C@H](N=CN3CCCCCC3)C(=O)N2[C@H]1C(=O)O | -2.77%
16 | NNC(=O)CP(=O)(c1ccccc1)c1ccccc1 | -4.41%
17 | Cn1c([N+](=O)[O-])cnc1COC(N)=O | 1.6%
18 | CC(=O)N(CC(O)CO)c1c(I)c(C(=O)NCC(O)CO)c(I)c(C(=O)NCC(O)CO)c1I (stereo not given) | -11.4%
19 | C[n+]1ccccc1/C=N/O | 8.92%
20 | O=C(O)Cc1cn(-c2ccccc2)nc1-c1ccc(Cl)cc1 | 6.52%
